Assay results from PubChem BioAssay (EPA / NIEHS).
Where “and” joins values, the source holds several entries; their conditions need not be identical. Identical values can stand only once. The source holds several records for some structures; these can differ, active in one and inactive in another. Calls of active or inactive are those of the source. Rule for the calls: active = hit-call score of the fitted dose curve at least 0.9, where 1 is the maximum; inactive = score below 0.9.

Assays:
[1] = ATG_CRE_CIS: Attagene CIS-FACTORIAL HepG2 Assay for human cAMP Responsive Element (CRE) binding protein 3 (AID 2282926); settings: HepG2 CRE cis-reporter, Attagene multiplexed mRNA; actives raise or lower the signal
Procedure, shortened: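 Assay format: transient reporter transfection of HepG2, 24 h treatment, total RNA isolation with DNase I step. Reporter abundance read by fluorescence after PCR and capillary separation; DMSO-normalised gain or loss fitting.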

[2] = biological target: CCAAT/enhancer-binding protein beta (Homo sapiens) (UniProt P17676); assay: ATG_C_EBP_CIS: Attagene CIS-FACTORIAL HepG2 Assay for human CCAAT/Enhancer Binding Protein (C/EBP) beta (AID 2282927); settings: HepG2 Attagene cis-factorial transcription factor reporter; actives raise or lower the signal
Procedure, shortened: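 HepG2, transient MRTU transfection, 24 h treatment. RT-PCR plus CE fluorescence; DMSO negative control, bidirectional fit.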

[3] = ATG_CMV_CIS: Attagene CIS-FACTORIAL HepG2 Assay for human CMV (Internal Marker) (AID 2282928); settings: HepG2 CMV promoter reporter, transcription factor profiling; actives raise or lower the signal;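 note: endpoint acts as a background internal control marker rather than a target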
Procedure, shortened: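 Fluorescence intensity of RT-PCR-derived reporter fragments, resolved by capillary electrophoresis, gives the signal. HepG2 liver cells bearing transfected cis-element reporters were treated 24 h; activity in either direction was fit relative to DMSO-treated controls.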

[4] = ATG_DR4_LXR_CIS: Attagene CIS-FACTORIAL HepG2 Assay for human Liver X Receptor (LXR), DR4 submotif (AID 2282929); settings: HepG2 Attagene DR4 cis-reporter, mRNA transcription; actives raise or lower the signal
Procedure, shortened: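 HepG2 cells transiently transfected with cis-promoter-driven multiplexed reporter units (DR4 element) were dosed for 24 h. Reporter mRNA was quantified by RT-PCR, fluorescent primer extension, HpaI digestion and capillary electrophoresis; bidirectional fitting versus DMSO baseline.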

[5] = biological target: Aryl hydrocarbon receptor (Homo sapiens) (UniProt P35869); assay: ATG_Ahr_CIS: Attagene CIS-FACTORIAL HepG2 Assay for human Aryl Hydrocarbon Receptor (Ahr) (AID 2282930); settings: HepG2 AhR cis-factorial reporter transcription; actives raise or lower the signal
Procedure, shortened: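 Endogenous factor activity is tracked through cis-promoter reporter units transfected into HepG2 cells. Transcript levels at 24 h are read by fluorescent RT-PCR and capillary electrophoresis, with activity in either direction scored relative to DMSO.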

[6] = ATG_AP_1_CIS: Attagene CIS-FACTORIAL HepG2 Assay for human Activator Protein 1 (AP-1) (AID 2282931); settings: HepG2 Attagene cis-factorial AP-1 reporter mRNA; actives raise or lower the signal
Procedure, shortened: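 HepG2 cells transiently transfected with cis-element-driven multiplex reporter units; 24 h compound exposure. Reporter mRNA quantified by RT-PCR, FAM-labelled fragments resolved by capillary electrophoresis; bidirectional fit versus DMSO baseline.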

[7] = ATG_AP_2_CIS: Attagene CIS-FACTORIAL HepG2 Assay for human Activator Protein 2 (AP-2) (AID 2282932); settings: HepG2 AP-2 cis-reporter, Attagene transcription factor profiling; actives raise or lower the signal
Procedure, shortened: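 Liver-derived HepG2 line, cis-reporter system measuring endogenous factors; 24 h dosing; reporter mRNA detected by fluorescent RT-PCR and capillary electrophoresis.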

[8] = ATG_BRE_CIS: Attagene CIS-FACTORIAL HepG2 Assay for human Bone Morphogenetic Protein (BMP) Response Element (BRE) (AID 2282933); settings: HepG2 BMP response element reporter, Attagene transcription factor profiling; actives raise or lower the signal
Procedure, shortened: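 HepG2 cells transiently transfected with CIS reporter units (endogenous TF activity, BMP response element), dosed 24 h. Reporter mRNA quantified by RT-PCR, fluorescent labelling and capillary electrophoresis; bidirectional fit vs DMSO baseline.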

[9] = biological target: Transcription factor E2F1 (Homo sapiens) (UniProt Q01094); assay: ATG_E2F_CIS: Attagene CIS-FACTORIAL HepG2 Assay for human E2F Transcription Factor 1 (AID 2282935); settings: HepG2 Attagene cis-reporter, E2F reporter RNA transcripts; actives raise or lower the signal
Procedure, shortened: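 Liver-derived HepG2 cells expressing transfected promoter-driven reporter units received test chemical for 24 hours. Signal gains or losses were fitted bidirectionally against DMSO.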

[10] = ATG_E_Box_CIS: Attagene CIS-FACTORIAL HepG2 Assay for human Enhancer Box (E-box) (AID 2282936); settings: HepG2 E-box cis-reporter transcription, actives raise or lower the signal
Procedure, shortened: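 In this cell-based setup, HepG2 cells bearing transfected promoter-driven reporter units were exposed to chemicals for 24 h; reporter transcripts were amplified, 6-FAM-labelled, cut with HpaI and sized by capillary electrophoresis.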

[11] = ATG_EGR_CIS: Attagene CIS-FACTORIAL HepG2 Assay for human Early Growth Response 1 (EGR1) (AID 2282938); settings: HepG2 Attagene CIS-FACTORIAL EGR reporter mRNA; actives raise or lower the signal
Procedure, shortened: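 HepG2 cells transiently transfected with cis-promoter-driven multiplexed reporter transcription units; reporter mRNA measured 24 h after compound dosing by RT-PCR, 6-FAM primer extension, HpaI digestion and capillary electrophoresis. Bidirectional fit versus DMSO baseline.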

[12] = ATG_M_19_CIS: Attagene CIS-FACTORIAL HepG2 Assay for M19 Transcription Factor (Internal Marker) (AID 2282939); settings: HepG2 Attagene CIS-FACTORIAL M19 internal marker reporter; actives raise or lower the signal
Procedure, shortened: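 HepG2 cells transiently transfected with cis-regulated multiplexed reporter units, dosed 24 h. Reporter mRNA quantified by RT-PCR and capillary electrophoresis; internal background marker fitted bidirectionally versus DMSO.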

[13] = ATG_ERE_CIS: Attagene CIS-FACTORIAL HepG2 Assay for Estrogen Response Element (ERE) (AID 2282940); settings: HepG2 ERE cis-reporter, Attagene RNA transcript; actives raise or lower the signal
Procedure, shortened: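 HepG2 cells transiently transfected with multiplexed cis-element reporter units, measuring endogenous transcription factor activity; ERE reporter mRNA quantified after 24 h exposure by RT-PCR, fluorescent labelling, HpaI digestion and capillary electrophoresis. Bidirectional change versus DMSO.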

[14] = ATG_Ets_CIS: Attagene CIS-FACTORIAL HepG2 Assay for human Erythroblast Transformation Specific (ETS) (AID 2282941); settings: HepG2 ETS cis-reporter transcription, actives raise or lower the signal
Procedure, shortened: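 Multiplexed reporter transcript profiling: HepG2, 24 h treatment, total RNA to cDNA, PCR, 6-FAM labelling, HpaI cut, capillary electrophoresis. Gain- or loss-of-signal fitted against DMSO.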

[15] = biological target: Hepatocyte nuclear factor 3-beta (Homo sapiens) (UniProt Q9Y261); assay: ATG_FoxA2_CIS: Attagene CIS-FACTORIAL HepG2 Assay for human Forkhead box A2 (FOXA2) (AID 2282942); settings: HepG2 cis-reporter transcription factor activity, 24 h; actives raise or lower the signal
Procedure, shortened: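 HepG2 cells transiently transfected with multiple cis-regulated reporter transcription units, dosed for 24 h. Reporter mRNA measured by RT-PCR, 6-FAM labelling, HpaI digestion and capillary electrophoresis; bidirectional fitting against DMSO baseline.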

[16] = ATG_FoxO_CIS: Attagene CIS-FACTORIAL HepG2 Assay for human Forkhead box O (FoxO) (AID 2282943); settings: HepG2 Attagene cis-reporter, FoxO element, mRNA; actives raise or lower the signal
Procedure, shortened: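 Transfected HepG2 reporter cells exposed to test chemical for 24 h; reporter RNA measured by reverse transcription, PCR and fluorescent capillary electrophoresis; curves fitted for increases and decreases against DMSO.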

[17] = ATG_GATA_CIS: Attagene CIS-FACTORIAL HepG2 Assay for human GATA Binding Protein (AID 2282944); settings: HepG2 GATA cis-element reporter, Attagene multiplex mRNA; actives raise or lower the signal
Procedure, shortened: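 HepG2 cells transiently transfected with multiplexed cis-element reporter units measure endogenous GATA activity; after 24 h compound exposure, reporter mRNA quantified by RT-PCR and capillary electrophoresis. Changes fitted in both directions vs DMSO.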

[18] = APR_HepG2_NuclearSize_72hr: Apredica 72-hour HepG2 Assay for Nuclear Size (AID 2282925); settings: high-content imaging, actives raise or lower the signal
Procedure, shortened: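 Read-out: nuclear diameter from Hoechst 33342 images (ArrayScan, 20x, six fields/well), via cell-cycle image analysis. HepG2 were dosed 0.39–200 uM for 72 hr in 0.5% DMSO. Bidirectional fit relative to DMSO.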

[19] = biological target: Retinoic acid receptor alpha (Homo sapiens) (UniProt P10276); assay: ATG_DR5_RAR_CIS: Attagene CIS-FACTORIAL HepG2 Assay for human Retinoic Acid Receptor Alpha (RARE), DR5 submotif (AID 2282934); settings: HepG2 Attagene cis-factorial RARE DR5 reporter, mRNA; actives raise or lower the signal
Procedure, shortened: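 After 24 h of chemical exposure, transiently transfected HepG2 cells were lysed for total RNA; the DR5-regulated reporter transcript was quantified via RT-PCR and capillary electrophoresis, with activity fitted bidirectionally against DMSO.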

[20] = ATG_M_61_CIS: Attagene CIS-FACTORIAL HepG2 Assay for M61 Transcription Factor (Internal Marker) (AID 2282937); settings: HepG2 Attagene CIS-FACTORIAL M61 internal marker reporter; actives raise or lower the signal
Procedure, shortened: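 HepG2 cells transiently transfected with cis-element-driven multiple reporter transcription units, dosed for 24 h. Reporter mRNA measured by RT-PCR, 6-FAM primer-extension labelling, HpaI digestion and capillary electrophoresis; bidirectional fit versus DMSO baseline.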

Measured: AC50

Sequence of Aryl hydrocarbon receptor (Homo sapiens) (P35869 whole entry, looked up): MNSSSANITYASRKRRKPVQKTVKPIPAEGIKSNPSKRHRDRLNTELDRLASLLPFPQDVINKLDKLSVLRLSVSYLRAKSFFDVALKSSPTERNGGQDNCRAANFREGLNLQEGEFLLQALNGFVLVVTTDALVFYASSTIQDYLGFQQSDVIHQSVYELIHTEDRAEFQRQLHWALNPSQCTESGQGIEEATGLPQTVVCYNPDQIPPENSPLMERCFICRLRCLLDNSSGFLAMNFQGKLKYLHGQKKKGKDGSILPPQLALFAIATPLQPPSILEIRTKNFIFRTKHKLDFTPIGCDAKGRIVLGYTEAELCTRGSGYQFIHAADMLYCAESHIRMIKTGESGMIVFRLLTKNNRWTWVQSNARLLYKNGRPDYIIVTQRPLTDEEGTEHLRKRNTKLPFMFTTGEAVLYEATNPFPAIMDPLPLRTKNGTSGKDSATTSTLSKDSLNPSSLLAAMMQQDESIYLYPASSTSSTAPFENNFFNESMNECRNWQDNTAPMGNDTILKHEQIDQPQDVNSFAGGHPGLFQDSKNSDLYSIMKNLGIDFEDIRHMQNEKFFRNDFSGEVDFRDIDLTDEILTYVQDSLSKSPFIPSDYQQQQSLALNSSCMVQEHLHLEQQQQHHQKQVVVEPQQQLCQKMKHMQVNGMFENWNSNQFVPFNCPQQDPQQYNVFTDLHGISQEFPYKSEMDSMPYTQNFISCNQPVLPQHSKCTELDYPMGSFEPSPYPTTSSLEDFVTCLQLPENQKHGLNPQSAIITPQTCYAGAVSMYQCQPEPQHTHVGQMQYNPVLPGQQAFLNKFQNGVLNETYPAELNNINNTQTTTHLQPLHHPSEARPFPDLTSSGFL
Sequence of CCAAT/enhancer-binding protein beta (Homo sapiens) (P17676 whole entry, looked up): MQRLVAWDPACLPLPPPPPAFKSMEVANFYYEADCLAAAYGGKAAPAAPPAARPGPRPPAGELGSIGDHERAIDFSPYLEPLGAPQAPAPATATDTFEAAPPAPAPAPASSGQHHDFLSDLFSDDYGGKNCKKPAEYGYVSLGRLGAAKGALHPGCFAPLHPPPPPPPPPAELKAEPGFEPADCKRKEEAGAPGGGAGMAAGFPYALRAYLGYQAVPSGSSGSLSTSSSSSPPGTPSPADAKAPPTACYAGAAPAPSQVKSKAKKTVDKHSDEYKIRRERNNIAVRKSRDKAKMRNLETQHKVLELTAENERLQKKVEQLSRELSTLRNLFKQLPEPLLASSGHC
Sequence of Transcription factor E2F1 (Homo sapiens) (Q01094 whole entry, looked up): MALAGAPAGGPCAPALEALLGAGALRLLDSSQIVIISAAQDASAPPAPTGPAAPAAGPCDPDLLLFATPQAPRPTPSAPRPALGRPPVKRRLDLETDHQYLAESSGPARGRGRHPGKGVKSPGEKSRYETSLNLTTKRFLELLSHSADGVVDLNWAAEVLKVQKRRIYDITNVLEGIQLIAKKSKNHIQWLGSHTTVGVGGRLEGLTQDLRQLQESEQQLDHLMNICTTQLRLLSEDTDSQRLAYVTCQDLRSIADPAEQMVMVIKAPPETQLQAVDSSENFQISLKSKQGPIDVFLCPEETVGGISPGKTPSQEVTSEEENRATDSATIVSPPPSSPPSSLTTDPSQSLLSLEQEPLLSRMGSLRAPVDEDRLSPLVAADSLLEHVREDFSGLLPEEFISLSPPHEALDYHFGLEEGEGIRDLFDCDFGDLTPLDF
Sequence of Hepatocyte nuclear factor 3-beta (Homo sapiens) (Q9Y261 whole entry, looked up): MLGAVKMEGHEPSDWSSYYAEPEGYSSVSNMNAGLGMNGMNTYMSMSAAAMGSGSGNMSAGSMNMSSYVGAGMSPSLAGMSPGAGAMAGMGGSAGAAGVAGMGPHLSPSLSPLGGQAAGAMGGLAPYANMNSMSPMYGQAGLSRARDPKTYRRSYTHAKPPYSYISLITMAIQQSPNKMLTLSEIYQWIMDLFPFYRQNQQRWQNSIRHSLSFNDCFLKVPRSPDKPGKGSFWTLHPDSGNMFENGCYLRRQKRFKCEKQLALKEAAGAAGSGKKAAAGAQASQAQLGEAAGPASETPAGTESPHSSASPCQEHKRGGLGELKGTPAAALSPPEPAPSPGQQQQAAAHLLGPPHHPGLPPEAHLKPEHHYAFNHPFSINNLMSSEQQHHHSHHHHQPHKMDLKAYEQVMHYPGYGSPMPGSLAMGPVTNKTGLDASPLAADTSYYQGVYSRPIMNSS
Sequence of Retinoic acid receptor alpha (Homo sapiens) (P10276 whole entry, looked up): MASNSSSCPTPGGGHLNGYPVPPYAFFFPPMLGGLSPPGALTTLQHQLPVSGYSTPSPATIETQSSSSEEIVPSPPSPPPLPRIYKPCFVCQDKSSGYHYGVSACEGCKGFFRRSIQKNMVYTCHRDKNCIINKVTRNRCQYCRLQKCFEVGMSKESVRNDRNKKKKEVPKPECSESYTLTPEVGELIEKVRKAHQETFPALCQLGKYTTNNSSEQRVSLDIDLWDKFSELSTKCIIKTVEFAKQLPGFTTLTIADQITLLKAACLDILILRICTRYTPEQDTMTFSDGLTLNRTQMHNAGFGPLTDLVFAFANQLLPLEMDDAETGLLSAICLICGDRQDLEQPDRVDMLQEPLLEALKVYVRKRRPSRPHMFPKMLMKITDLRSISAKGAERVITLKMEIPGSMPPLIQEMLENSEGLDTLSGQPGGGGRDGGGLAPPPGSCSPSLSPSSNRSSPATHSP

Cc1ccc(S(=O)(=O)O)c(C)c1
not listed: [18] | [19] | [20]
inactive: all other assays above

CCCCCCCCOC(=O)CCCCCCCCC(=O)OCCCCCCCC
not listed: [20]
inactive: all other assays above

COCC(C)OCC(C)O (stereo not drawn)
not listed: [20]
inactive: all other assays above

O=C1OC2(c3ccccc31)c1cc(Br)c(O)c(Br)c1Oc1c2cc(Br)c(O)c1Br
active: [3] 93 µM | [10] 62.7 µM | [11] 62.3 µM
inactive: [1] | [2] | [3] | [4] | [5] | [6] | [7] | [8] | [19] | [9] | [10] | [11] | [12] | [13] | [14] | [15] | [16] | [17]

CC(O)C(=O)O (stereo not drawn)
not listed: [18] | [20]
inactive: all other assays above

CC(O)CO (stereo not drawn)
not listed: [20]
inactive: all other assays above

CC[C@H](C)[C@@H](C(=O)O)n1sc2ccccc2c1=O
not listed: [20]
inactive: all other assays above

CC(C)(C)CC(C)(C)c1ccc(O)c(-n2nc3ccccc3n2)c1
active: [18] 80.4 µM | [3] 61.4 µM | [6] 58.3 µM
not listed: [20]
inactive: all other assays above

COc1cc(CCC(=O)CC(=O)CCc2ccc(O)c(OC)c2)ccc1O
not listed: [20]
inactive: all other assays above

NCC(F)(F)C(F)(F)C(F)(F)C(F)(F)C(F)(F)C(F)(F)C(F)(F)F
not listed: [18] | [20]
inactive: all other assays above

CCCCCCCC(=O)O
not listed: [19]
inactive: all other assays above

CC(C)CCCCCCOC(=O)CCCCC(=O)OCCCCCCC(C)C
active: [5] 60.3 µM
not listed: [20]
inactive: all other assays above

OC1CCC(C2CCCCC2)CC1 (stereo not drawn)
active: [4] 158 µM [middle of 4 runs] | [5] 1.32 µM and 47 µM | [6] 162 µM and 149 µM | [7] 56.9 µM | [13] 27 µM and 27.4 µM and 27.5 µM
inactive: [18] | [1] | [2] | [5] | [6] | [7] | [8] | [19] | [9] | [10] | [20] | [11] | [12] | [14] | [15] | [16] | [17]
